The results in this text go back to ChEMBL document CHEMBL2218924, “A broad activity screen in support of a chemogenomic map for kinase signalling research and drug discovery” (Biochem J, 2013).

Assay [1] addresses T1, Testis-specific serine/threonine-protein kinase 1 (Homo sapiens) (UniProt Q9BXA7).
T1 sequence (whole entry): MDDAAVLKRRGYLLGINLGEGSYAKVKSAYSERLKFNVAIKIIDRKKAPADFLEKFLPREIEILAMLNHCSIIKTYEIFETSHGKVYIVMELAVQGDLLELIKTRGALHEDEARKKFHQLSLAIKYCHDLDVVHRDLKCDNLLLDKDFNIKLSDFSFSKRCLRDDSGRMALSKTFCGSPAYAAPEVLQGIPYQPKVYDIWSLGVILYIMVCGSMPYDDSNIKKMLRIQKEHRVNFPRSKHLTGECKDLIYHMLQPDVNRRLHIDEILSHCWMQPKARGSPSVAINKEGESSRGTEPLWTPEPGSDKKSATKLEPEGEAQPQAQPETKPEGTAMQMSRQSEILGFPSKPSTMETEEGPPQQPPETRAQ
Conditions: at 1 µM.

Assay [2] deals with T1, Testis-specific serine/threonine-protein kinase 1 (Homo sapiens). The note with it: at 10 µM.
Assay [3] addresses High affinity nerve growth factor receptor (Homo sapiens) (UniProt P04629). Conditions: at 1 µM.
Assay [4] shares this target. The note with it: at 10 µM.
The target of assay [5] is BDNF/NT-3 growth factors receptor (Homo sapiens) (UniProt Q16620). Conditions: at 1 µM.
Assay [6] has the same target. The note with it: at 10 µM.
For assay [7], the target named is T2, Tyrosine-protein kinase TXK (Homo sapiens) (UniProt P42681).
T2 sequence (whole entry): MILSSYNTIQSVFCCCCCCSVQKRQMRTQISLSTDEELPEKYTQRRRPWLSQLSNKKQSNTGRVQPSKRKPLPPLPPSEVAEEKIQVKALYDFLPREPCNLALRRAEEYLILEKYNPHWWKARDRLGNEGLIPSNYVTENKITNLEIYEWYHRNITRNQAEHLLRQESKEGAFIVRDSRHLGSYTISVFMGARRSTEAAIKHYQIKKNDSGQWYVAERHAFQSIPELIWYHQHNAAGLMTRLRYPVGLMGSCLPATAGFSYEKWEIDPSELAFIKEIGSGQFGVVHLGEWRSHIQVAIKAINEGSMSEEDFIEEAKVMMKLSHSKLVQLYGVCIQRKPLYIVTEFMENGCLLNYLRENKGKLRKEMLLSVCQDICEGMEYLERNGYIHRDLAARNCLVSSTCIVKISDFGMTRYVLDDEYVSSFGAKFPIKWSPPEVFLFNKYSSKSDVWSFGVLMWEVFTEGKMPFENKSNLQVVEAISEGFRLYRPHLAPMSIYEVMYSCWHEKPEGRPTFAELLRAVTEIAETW
Conditions: at 1 µM.

Assay [8] deals with T2, Tyrosine-protein kinase TXK (Homo sapiens). The note with it: at 10 µM.
Assay [9] has as its target T3, Serine/threonine-protein kinase ULK2 (Homo sapiens) (UniProt Q8IYT8).
T3 sequence (whole entry): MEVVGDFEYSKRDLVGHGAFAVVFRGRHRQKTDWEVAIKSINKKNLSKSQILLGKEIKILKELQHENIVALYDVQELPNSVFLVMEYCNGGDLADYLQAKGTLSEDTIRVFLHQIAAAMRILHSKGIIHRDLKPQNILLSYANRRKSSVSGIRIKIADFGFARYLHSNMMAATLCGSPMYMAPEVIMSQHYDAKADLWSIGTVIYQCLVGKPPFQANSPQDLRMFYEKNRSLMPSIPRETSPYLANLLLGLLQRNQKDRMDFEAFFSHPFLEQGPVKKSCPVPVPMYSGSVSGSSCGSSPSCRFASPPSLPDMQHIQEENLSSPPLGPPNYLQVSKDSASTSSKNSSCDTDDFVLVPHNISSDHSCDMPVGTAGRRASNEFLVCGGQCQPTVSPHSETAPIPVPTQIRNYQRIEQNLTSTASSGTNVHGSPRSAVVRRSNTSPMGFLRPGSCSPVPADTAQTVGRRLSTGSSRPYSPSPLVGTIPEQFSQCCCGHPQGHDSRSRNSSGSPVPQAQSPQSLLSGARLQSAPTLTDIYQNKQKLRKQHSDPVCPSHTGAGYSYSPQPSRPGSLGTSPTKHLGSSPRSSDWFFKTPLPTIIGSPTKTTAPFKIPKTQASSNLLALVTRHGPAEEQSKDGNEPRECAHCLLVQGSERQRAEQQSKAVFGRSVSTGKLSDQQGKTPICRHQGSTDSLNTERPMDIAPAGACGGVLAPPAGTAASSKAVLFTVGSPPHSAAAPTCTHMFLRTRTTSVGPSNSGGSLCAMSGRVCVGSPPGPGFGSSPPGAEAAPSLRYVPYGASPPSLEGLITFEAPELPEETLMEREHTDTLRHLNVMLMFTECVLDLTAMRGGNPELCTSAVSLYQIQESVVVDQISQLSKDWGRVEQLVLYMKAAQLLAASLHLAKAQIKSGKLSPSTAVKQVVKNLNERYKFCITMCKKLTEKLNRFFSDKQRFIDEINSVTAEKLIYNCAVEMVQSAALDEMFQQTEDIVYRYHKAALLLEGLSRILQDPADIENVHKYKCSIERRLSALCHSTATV
The note with it: at 1 µM.

Assay [10] addresses T3, Serine/threonine-protein kinase ULK2 (Homo sapiens). Conditions: at 10 µM.
The target of assay [11] is T4, Serine/threonine-protein kinase ULK3 (Homo sapiens) (UniProt Q6PHR2).
T4 sequence (whole entry): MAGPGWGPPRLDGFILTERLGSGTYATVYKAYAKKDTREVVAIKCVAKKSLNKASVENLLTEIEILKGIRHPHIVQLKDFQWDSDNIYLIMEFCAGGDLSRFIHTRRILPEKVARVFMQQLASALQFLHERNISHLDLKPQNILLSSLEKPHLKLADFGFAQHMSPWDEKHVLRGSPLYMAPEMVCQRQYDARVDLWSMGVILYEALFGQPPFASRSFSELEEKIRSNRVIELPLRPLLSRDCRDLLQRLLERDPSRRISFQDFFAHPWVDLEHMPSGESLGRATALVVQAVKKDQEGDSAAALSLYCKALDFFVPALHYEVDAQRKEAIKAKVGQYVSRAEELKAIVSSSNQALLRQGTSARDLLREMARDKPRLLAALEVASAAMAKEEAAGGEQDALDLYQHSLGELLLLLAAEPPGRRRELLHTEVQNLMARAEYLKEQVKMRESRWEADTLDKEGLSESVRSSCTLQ
Conditions: at 1 µM.

Assay [12] concerns the target T4, Serine/threonine-protein kinase ULK3 (Homo sapiens). Conditions: at 10 µM.
The target in assay [13] is T5, Testis-specific serine/threonine-protein kinase 2 (Homo sapiens) (UniProt Q96PF2).
T5 sequence (whole entry): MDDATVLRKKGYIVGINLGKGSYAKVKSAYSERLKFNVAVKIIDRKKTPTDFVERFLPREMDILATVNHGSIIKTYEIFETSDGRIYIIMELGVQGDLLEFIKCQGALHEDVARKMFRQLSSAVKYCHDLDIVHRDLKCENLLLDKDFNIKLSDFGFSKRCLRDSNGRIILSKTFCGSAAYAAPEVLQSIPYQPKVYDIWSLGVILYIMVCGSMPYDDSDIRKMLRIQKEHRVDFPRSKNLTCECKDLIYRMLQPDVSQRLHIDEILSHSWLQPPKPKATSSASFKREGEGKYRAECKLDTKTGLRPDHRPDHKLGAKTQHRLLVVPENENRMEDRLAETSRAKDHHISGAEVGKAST
Conditions: at 10 µM.

Assay [14] concerns the target Serine/threonine-protein kinase WNK2 (Homo sapiens) (UniProt Q9Y3S1). Conditions: at 1 µM.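 Note: residual WNK2 kinase activity expressed as percent of uninhibited control, assayed in MOPS buffer at pH 7.0 containing EDTA.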
The target of assay [15] is T6, Tyrosine-protein kinase Tec (Homo sapiens) (UniProt P42680).
T6 sequence (whole entry): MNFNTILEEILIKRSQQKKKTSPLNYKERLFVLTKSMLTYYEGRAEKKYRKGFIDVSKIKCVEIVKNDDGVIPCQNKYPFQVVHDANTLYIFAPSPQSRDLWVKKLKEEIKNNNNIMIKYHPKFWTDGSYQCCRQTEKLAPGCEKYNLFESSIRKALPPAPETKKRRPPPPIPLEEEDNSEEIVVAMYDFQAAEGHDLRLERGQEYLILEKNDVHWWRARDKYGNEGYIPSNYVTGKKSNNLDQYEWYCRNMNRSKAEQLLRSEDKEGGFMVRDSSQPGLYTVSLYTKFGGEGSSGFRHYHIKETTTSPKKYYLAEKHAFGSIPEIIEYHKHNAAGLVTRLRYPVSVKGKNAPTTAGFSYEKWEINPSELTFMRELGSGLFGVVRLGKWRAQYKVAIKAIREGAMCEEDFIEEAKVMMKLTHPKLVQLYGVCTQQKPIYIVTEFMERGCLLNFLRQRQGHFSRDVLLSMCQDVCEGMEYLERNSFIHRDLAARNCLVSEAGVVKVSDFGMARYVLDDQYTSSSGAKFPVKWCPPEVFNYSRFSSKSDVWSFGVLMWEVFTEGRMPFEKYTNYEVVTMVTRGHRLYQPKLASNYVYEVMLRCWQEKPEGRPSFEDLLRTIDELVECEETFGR
Conditions: at 1 µM.

In assay [16] the target is T6, Tyrosine-protein kinase Tec (Homo sapiens). The note with it: at 10 µM.
Assay [17] addresses Angiopoietin-1 receptor (Homo sapiens) (UniProt Q02763). The note with it: at 1 µM.
Assay [18] shares this target. The note with it: at 10 µM.
Assay [19] deals with Serine/threonine-protein kinase VRK2 (Homo sapiens) (UniProt Q86Y07). Conditions: at 1 µM.
Chain of Serine/threonine-protein kinase VRK2 (Homo sapiens) (Q86Y07 whole entry): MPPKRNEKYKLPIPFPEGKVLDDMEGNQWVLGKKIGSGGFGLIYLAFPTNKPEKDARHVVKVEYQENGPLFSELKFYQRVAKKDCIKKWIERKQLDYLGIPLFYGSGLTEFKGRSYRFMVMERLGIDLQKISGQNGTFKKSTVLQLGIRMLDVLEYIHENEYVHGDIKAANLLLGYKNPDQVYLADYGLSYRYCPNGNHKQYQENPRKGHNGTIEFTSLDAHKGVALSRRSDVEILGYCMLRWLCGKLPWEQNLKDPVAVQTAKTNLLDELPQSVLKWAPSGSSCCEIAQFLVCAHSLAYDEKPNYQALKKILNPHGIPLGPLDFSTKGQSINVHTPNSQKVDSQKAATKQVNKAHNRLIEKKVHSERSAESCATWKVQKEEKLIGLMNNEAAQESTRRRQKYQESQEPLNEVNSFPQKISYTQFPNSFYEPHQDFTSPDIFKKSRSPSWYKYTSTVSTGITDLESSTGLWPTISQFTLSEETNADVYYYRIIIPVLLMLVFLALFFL
Assay [20] shares this target. Conditions: at 10 µM.

Chain of Serine/threonine-protein kinase WNK2 (Homo sapiens) (Q9Y3S1 whole entry): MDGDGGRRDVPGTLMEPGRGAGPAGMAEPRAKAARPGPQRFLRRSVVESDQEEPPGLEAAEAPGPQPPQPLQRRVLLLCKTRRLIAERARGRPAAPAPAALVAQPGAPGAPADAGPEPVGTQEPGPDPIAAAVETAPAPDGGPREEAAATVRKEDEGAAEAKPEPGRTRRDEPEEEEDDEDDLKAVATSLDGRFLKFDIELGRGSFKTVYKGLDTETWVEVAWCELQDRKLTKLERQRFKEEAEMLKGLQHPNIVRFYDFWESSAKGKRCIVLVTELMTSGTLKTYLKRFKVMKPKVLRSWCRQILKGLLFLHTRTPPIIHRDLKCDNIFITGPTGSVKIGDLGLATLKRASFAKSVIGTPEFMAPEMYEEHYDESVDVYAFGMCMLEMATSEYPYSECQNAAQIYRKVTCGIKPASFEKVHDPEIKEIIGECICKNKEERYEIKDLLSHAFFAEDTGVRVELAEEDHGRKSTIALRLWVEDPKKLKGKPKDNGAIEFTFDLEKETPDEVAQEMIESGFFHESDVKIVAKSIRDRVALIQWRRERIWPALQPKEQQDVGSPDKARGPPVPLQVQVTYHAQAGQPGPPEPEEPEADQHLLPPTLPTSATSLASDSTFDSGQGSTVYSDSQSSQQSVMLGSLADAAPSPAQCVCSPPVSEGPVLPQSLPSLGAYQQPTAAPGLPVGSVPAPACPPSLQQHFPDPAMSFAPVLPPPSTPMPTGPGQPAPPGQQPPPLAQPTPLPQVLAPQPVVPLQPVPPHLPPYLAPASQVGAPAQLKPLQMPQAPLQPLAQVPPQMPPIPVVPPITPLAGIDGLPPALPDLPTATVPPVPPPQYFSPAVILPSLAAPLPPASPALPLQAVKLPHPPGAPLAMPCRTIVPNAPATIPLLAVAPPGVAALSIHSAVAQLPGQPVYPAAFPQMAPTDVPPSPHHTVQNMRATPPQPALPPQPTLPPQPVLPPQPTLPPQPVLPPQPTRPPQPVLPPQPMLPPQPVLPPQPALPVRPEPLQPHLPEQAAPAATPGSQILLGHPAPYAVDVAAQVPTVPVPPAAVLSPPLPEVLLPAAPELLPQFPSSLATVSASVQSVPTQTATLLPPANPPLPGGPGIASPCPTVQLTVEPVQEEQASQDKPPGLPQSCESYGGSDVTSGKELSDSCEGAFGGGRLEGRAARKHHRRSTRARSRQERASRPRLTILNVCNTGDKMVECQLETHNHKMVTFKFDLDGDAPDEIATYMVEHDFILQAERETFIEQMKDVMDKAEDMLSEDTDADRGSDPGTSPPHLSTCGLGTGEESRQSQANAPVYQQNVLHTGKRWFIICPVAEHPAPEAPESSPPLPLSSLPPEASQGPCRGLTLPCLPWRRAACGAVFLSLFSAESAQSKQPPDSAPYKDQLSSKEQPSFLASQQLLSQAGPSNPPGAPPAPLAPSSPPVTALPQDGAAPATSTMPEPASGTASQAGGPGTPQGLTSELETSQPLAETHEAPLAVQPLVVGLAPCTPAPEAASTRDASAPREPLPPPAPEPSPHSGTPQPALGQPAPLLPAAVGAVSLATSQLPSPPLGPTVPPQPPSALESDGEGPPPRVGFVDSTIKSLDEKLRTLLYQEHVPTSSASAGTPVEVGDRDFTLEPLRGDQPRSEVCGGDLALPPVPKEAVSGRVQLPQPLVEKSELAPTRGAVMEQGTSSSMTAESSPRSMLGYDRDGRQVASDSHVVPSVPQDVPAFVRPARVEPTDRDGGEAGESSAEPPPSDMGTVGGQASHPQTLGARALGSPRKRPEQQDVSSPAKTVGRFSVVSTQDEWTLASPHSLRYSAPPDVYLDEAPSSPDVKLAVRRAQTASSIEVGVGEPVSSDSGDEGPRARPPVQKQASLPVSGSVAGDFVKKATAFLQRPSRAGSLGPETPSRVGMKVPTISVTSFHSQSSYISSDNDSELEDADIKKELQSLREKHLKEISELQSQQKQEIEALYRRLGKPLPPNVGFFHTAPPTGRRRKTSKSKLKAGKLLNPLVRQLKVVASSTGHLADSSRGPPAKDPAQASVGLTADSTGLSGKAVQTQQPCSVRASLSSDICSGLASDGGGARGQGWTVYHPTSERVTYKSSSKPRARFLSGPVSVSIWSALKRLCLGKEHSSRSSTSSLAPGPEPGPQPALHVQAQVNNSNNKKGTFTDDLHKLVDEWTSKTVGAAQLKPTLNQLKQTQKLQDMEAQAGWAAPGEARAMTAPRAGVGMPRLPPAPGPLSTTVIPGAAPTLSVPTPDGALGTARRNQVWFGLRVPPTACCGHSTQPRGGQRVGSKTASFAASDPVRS
Chain of High affinity nerve growth factor receptor (Homo sapiens) (P04629 33-796 limits assumed): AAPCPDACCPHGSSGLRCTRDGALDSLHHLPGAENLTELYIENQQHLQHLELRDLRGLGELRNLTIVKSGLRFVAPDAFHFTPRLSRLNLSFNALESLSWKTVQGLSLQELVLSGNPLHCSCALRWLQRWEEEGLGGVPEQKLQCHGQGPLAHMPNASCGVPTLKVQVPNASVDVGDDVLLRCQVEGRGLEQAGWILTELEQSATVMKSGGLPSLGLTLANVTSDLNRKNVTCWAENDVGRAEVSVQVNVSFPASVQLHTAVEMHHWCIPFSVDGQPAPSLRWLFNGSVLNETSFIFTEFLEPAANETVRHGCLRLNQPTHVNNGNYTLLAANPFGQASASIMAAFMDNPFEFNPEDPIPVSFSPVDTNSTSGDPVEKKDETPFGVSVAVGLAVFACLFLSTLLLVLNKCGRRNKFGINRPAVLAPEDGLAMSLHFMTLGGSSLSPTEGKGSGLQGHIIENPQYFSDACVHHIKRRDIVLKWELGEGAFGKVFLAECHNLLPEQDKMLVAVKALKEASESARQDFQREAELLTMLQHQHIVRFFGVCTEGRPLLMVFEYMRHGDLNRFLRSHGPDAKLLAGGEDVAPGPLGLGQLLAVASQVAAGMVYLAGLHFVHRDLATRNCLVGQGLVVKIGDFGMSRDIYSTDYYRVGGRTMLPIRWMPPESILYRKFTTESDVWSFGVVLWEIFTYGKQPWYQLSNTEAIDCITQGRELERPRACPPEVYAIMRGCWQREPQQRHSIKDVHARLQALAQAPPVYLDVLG
Chain of Angiopoietin-1 receptor (Homo sapiens) (Q02763 whole entry): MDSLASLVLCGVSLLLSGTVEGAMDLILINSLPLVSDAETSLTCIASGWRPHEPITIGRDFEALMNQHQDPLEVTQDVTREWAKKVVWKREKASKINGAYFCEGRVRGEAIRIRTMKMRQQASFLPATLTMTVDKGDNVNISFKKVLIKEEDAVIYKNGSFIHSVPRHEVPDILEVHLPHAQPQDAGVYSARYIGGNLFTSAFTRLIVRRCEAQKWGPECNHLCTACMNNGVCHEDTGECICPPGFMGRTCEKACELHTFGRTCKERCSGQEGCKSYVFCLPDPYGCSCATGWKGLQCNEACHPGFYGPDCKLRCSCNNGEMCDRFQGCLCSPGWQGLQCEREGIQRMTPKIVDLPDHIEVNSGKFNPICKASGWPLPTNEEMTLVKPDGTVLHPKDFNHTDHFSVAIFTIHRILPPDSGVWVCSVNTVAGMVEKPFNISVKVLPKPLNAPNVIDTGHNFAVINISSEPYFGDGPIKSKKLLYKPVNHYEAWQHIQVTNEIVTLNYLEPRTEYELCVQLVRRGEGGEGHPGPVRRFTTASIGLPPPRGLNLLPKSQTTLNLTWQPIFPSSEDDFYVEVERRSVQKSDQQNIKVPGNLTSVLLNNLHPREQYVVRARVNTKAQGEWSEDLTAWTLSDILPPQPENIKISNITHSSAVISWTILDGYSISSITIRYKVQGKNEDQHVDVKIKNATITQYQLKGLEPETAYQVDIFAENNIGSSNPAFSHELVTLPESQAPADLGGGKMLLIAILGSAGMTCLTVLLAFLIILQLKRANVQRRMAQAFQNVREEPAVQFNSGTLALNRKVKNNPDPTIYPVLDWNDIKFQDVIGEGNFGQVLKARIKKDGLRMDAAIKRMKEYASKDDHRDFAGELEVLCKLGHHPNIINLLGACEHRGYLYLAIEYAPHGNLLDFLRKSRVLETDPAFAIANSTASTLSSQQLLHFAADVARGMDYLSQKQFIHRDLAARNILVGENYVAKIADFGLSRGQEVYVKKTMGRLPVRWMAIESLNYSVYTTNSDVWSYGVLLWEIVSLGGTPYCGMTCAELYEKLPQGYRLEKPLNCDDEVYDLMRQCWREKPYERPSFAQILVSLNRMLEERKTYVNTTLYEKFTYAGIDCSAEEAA

In the case of `COc1ccc(-c2cnc3c(-c4ccsc4)cnn3c2)cc1`, the residual activity (usually the signal under treatment as a percentage of the control signal) in assay [1] was 98%; in assay [2] it was 96%; in assay [3], 76%; in assay [4] it was 88%; in [5], 66%; in assay [6], 73%. The residual activity in assay [7] amounted to 70%; in assay [8] it was 83%; in assay [9] it was 99%; in assay [10] it was 96%; in assay [11], 96%; in [12], 90%.

As to `CCN1/C(=C/C(C)=O)Sc2ccc(OC)cc21`, the residual activity in [13] is 75%; in [7] it was 81%; in assay [8], 77%; in assay [14] it was 76% (inactive).

With `Nc1ncnc2[nH]nc(Nc3ccc(F)cc3)c12`, the residual activity in assay [1] amounted to 108%; in [15] it was 82%; in assay [16] it was 21%; in assay [17], 104%; in assay [18] it was 79%; in assay [3], 78%. Moreover, the residual activity in assay [4] is 40%; in assay [5], 123%; in assay [7], 66%; in [8] it was 18%; in assay [9], 120%; in assay [10] it was 95%. The residual activity in assay [11] was 97%; in assay [12] it was 74%; in assay [19], 97% (inactive); in assay [20], 81%; in assay [14] it was 101% (inactive).

Regarding `N#C/C(=C\c1ccc(O)c(O)c1)C(=O)NCc1ccccc1`, the residual activity in assay [17] is 89%; in assay [18] it was 71%; in assay [3], 64%; in [4], -1%; in assay [6], 102%; in [8] it was 86%. Also, the values for the residual activity in [10] and in [12] were 85% and 86%, respectively.

Regarding `CN([C@@H](Cc1ccc(OS(=O)(=O)c2cccc3cnccc23)cc1)C(=O)N1CCN(c2ccccc2)CC1)S(=O)(=O)c1cccc2cnccc12`, the residual activity in assay [18] turned out to be 72%; in assay [5], 79%; in assay [6], 50%.

For `O=C(Nc1ccc(Cl)cc1)c1ccccc1NCc1ccncc1`, the residual activity in [18] came out at 79%; in assay [5], 117%; in assay [6], 99%; in [9], 102%.

In the case of `COc1cc2ncnc(Nc3cccc(Cl)c3)c2cc1OC`, the residual activity amounted to 80% in assay [2]; 43% in assay [16]; 111% in [17]; 83% in assay [18]; 88% in [3]; 55% in [4]. The residual activity in assay [5] came out at 50%; in assay [6], 61%; in assay [7], 87%; in [8], 49%; in assay [9], 104%; in assay [10] it was 100%. The residual activity in [11] was 102%; in assay [12] it was 79%; in assay [19] it was 102% (inactive); in assay [20], 74%.

In the case of `O=C1NC(=O)C(c2cn(CCCn3ccnc3)c3ccccc23)=C1Nc1ccccc1`, the residual activity is 55% in [17]; 32% in assay [18]; 1% in assay [3]; 9% in [4]; 44% in assay [5]; 18% in assay [6].

Regarding `O=S(=O)(c1cccc2cnccc12)N1CCCNCC1`, the residual activity in assay [5] was 83%.

Consider `Oc1cccc(-c2nc(N3CCOCC3)c3oc4ncccc4c3n2)c1`, for which the residual activity in assay [13] stood at 74%; in assay [17], 80%; in assay [18], 59%; in assay [3], 93%; in assay [4] it was 118%; in [7], 93%. Further, the residual activity is 92% in assay [8], 81% in assay [10], 92% in assay [12] and 89% in [20].

For the compound `O=C(c1cc2cc(O)ccc2[nH]1)c1cc2cc(O)ccc2[nH]1`, the residual activity in [2] was determined as 56%; in assay [13] it was 65%; in [15] it was 58%; in assay [16], 21%; in [17], 67%; in [18], 75%. For the same compound, the residual activity in assay [3] was 13%; in assay [4], 1%; in [5], 56%; in assay [6], -12%; in [7] it was 64%; in [8] it was 22%. For the same compound, the residual activity in [9] was 82%; in [10] it was 38%; in [11], 73%; in [12], 22%; in [19] it was 72% (inactive); in [20], 37%. For the same compound, the residual activity in assay [14] is 83% (inactive).
